Out of some 4,800 compounds screened, about 420 (8.8%) showed an effect of 50% or more. The full list was thinned out, with strong results kept by preference.
Each compound was assayed on Plasmodium falciparum (assay: Confirmatory screen in NF54 nanoGlo assay, in single point, at 2uM, 72h). Details: timepoint 72 hour.
Format: functional, Erythrocyte

SMILES	% Inhibition
CC(C(=O)Nc1nccs1)N1CCCC(c2ccn[nH]2)C1 (centres undefined)	50%
CC(C)C(=O)N1CC[C@H](CC(=O)NCc2ccccc2)C1	-4%
Cc1cc(-c2cc(O)cc(CC[C@H]3CCCCN3)c2)ccn1	79%
CC(C)C(=O)NCC(=O)Nc1ccc(C(F)(F)F)cc1	-15%
CCCc1noc([C@H](C)OC(=O)c2cc[nH]n2)n1	-7%
CCN(C)C1(CNC(=O)c2ccc(-c3cc(F)ccc3O)cc2)CCCC1	26%
COc1ccc(Cl)cc1S(=O)(=O)N(C)[C@H]1CCc2n[nH]c(=O)n2CC1	-5%
Cc1ccc(CC(=O)N2C[C@H](c3ccccc3)C(c3ccc(Cl)cc3)=N2)cc1	6%
COCc1cc(C(=O)N[C@H](c2ccccc2)C2CCOCC2)no1	0%
C[n+]1ccccc1/C=C/c1c[nH]c2ccccc12	90%
CNCCc1c(-c2ccccc2)[nH]n(-c2ccccc2)c1=O	63%
Cc1ccc(-c2c[n+](-c3ccc(OC(F)F)cc3)c3n2CCCCC3)cc1	67%
Fc1cccc(-n2nc(-c3ccccc3F)cc2-c2ccccc2F)c1	-6%
Cc1nn2c(C(F)F)cc(-c3ccc4c(c3)OCO4)nc2c1Cl	-5%
O=C1CCCC1C(c1ccccc1)N(C1=NS(=O)(=O)c2ccccc21)c1ccccc1 (centres undefined)	-10%
O=c1[nH]c(=O)n(S(=O)(=O)c2ccccc2)cc1F	92%
Cc1noc(C)c1CS(=O)(=O)CCC(=O)NC1CCCCC1	-11%
Cn1cc(-c2noc(Cc3c(F)cccc3Cl)n2)ccc1=O	-1%
Cc1nc([C@H](C)NC(=O)c2ccc(S(C)(=O)=O)cc2)cs1	3%
C[C@@H](CNc1nc(-c2ccccc2)nc2nc(-c3ccc(Cl)cc3)oc12)N1CCCCC1	60%
O=C1NC(=O)[C@]2(CCOc3ccc(F)cc32)N1	-3%
CCCN(CCC)CCN1C(=O)[C@@H]2C(C(=O)Nc3cc(Cl)cc(Cl)c3)[C@@H]3C=C[C@]2(O3)C1C(=O)NC1CCCCC1 (some centres undefined)	-3%

SMILES	% Inhibition
CC[C@H](O)CN1CCC(Nc2ncnc3cc(Cl)ccc23)CC1	42%
N[C@H]1C[C@@H](c2cc(N3CCN(C4CCCCC4)CC3)nc(N3CCCC3)n2)C1	44%
CCC[N+]1(CC#C[C@@](O)(c2ccccc2)C2(C)CCCC2)CCCCC1	46%
CC(=O)N(CC[C@]1(Cc2ccccc2Cl)CCOC(C)(C)C1)Cc1ccc(F)cc1	0%
O=C(c1ccccc1Cl)N1CCC[C@H](n2cnc3ccccc3c2=O)C1	18%
C[C@@]12CCCCN1CCCc1c2[nH]c2ccccc12	-15%
NC(=O)c1ccccc1NC(=O)C1CCN(c2cc(C3CC3)ncn2)CC1	53%
Oc1cc(-c2ccc(F)cc2)nn1-c1nc2ccccc2[nH]1	-9%
CCCN(CCC)C(=O)CCC(=O)N[C@]1(C(F)(F)F)CCc2ccccc21	15%
c1ccc(Nc2nc(-c3ccccc3)cc(-c3ccccc3)n2)cc1	3%
Cc1cccc(NC(=O)CS(=O)(=O)Cc2cc(Cl)cc3c2OCOC3)c1C	-10%
Cc1ccc(-c2csc(NC(=O)c3cccc(C(=O)Nc4nc(-c5ccc(C)cc5C)cs4)n3)n2)c(C)c1	-1%
Cc1onc(C(=O)N2CCC3(CC2)CC[C@]3(C)O)c1Cn1cccn1	-6%
Cn1ccc2cccc(NC(=O)N3CC(C)(CO)C3)c21	1%
COc1ccc(-c2cc3ncc(C(=O)c4cc(Cl)ccc4O)cn3n2)cc1	72%
CC1=CC(=[N+](CCO)CCO)C=C/C1=C(\c1ccc(N(CCO)CCO)cc1C)c1ccccc1Cl	91%
N#Cc1c(CN2CCOCC2)cc(=O)n2c1[nH]c1ccccc12	-4%
Cc1ccc2c(c1)ncc1c(-c3ccccc3)nn(-c3ccc(F)cc3)c12	-5%
COC(=O)COc1nonc1-c1ccccc1	7%
COc1cccc(C(=O)N2CCC3(CC2)C[C@@H](OCc2ccccc2)CCO3)c1	-3%
N[C@H]1COc2ccc(Br)cc2C1=O	-3%
COCCN1C(=O)C[C@H](Nc2ccc3c(c2)CCC3)C1=O	1%

SMILES	% Inhibition
CCOC(=O)N1CCN(c2nccn3nc(-c4ccc(OC)c(OC)c4)cc23)CC1	-6%
Cc1nn(C)c2c(N3CCc4ccccc4C3)nc(C3CC3)nc12	-7%
C[C@@H](CNc1ncc(C(=O)N2CCOCC2)cc1Cl)c1nncn1C	-12%
COC(=O)c1cccc(C#Cc2cccc(NC(=O)c3cnc(C)cn3)c2)c1	-19%
c1ccc(-c2nc(C[n+]3ccc4c(c3)CCCC4)cs2)cc1	57%
COc1c(O)ccc2c(=O)c3c(O)cc(O)c(OC)c3n(C)c12	-3%
CCCn1c(C)ccc(-c2noc(CCC(=O)NC3CCCC3)n2)c1=O	-6%
Cc1ncccc1C(=O)Nc1cccc(Oc2cccnn2)c1	1%
OC(CNC1CCCNc2ccccc21)c1ccc(Cl)s1 (centres undefined)	58%
Cc1ccc(-c2nc3ncccn3c2Nc2ccc3c(c2)OCCO3)o1	-8%
Cc1cc2nc(C)c(=O)n(CCC(=O)NCCCN(C)C3CCCCC3)c2cc1C	0%
COc1cc(OC)cc(C2(O)CCN(C(=O)CCc3ccccc3F)CC2)c1	-10%
N#Cc1cnc(NC2CC3CCC2C3)cn1 (centres undefined)	-8%
CCN(CCN(C)C)C(=O)c1cccc(-c2ccc3nccc(N)c3c2)c1	70%
Clc1cccc(N2CCN(Cc3ccc(OC4CCNCC4)cc3)CC2)c1	27%
O=S(=O)(Cc1ccccc1)Nc1nnc[nH]1	-1%
CN(Cc1ccccc1)c1nc2ncn(CC(=O)NC3CCCCC3)c(=O)c2s1	-17%
CN1CCN(Cc2cc3cc4c(cc3nc2-c2ccc(Cl)cc2)OCO4)CC1=O	53%
COc1ccc(F)c(NC(=O)N(CCO)C(C)C)c1	5%
CC(C)[C@H](OC(=O)n1ccnc1)C(=O)OC(C)(C)C	-10%
